Records with an inconclusive call do not appear. The source made the active and inactive calls. Calls follow the shape of the dose curve; as a rule, active = well fitted curve in the direction sought with a large enough effect; inconclusive = small, poorly fitted or top-dose-only effect, or another doubt; inactive = no such curve, though single readings can be large; an effect the other way counts as inactive or inconclusive.
Key:
[1] = target: Luciferin 4-monooxygenase (Photinus pyralis) (UniProt P08659); test: Firefly luciferase counterscreen qHTS: Assay Interference Panel against the NCATS CANVASS Library (AID 1347363)
Luciferin 4-monooxygenase (Photinus pyralis), sequence (P08659 whole entry, looked up): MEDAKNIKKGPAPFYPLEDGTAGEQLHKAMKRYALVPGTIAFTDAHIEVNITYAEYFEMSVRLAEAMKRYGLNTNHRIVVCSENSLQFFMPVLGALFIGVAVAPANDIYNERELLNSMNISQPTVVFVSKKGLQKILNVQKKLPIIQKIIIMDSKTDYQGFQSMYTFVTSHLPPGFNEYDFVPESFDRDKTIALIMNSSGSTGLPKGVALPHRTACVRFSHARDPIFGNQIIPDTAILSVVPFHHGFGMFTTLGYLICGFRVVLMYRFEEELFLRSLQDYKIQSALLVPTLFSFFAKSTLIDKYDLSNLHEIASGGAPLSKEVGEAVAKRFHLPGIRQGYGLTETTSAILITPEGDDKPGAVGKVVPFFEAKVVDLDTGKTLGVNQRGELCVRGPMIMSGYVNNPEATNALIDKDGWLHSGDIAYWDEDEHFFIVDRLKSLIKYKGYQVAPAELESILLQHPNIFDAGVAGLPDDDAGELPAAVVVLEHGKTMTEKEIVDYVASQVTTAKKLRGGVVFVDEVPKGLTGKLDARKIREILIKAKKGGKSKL
Procedure, shortened: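 Purified P. pyralis luciferase was added to compounds (11-point series) preincubated 15 min at room temperature with substrate containing 0.013 mM D-luciferin and 0.013 mM ATP; luminescence was read after 5 min.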

[2] = KB-3-1 Cancer Cell Toxicity qHTS against the NCATS CANVASS Library (AID 1347366); details: KB-3-1 viability, CellTiter-Glo luminescence, 72 h; at 46.1 µM (top of the series); also: nearly all actives have a fitted effect of over 75% in size
Procedure, shortened: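 500 KB-3-1 cells/well; compounds pin-transferred, 11-pnt series; 72 hr, 37C/5% CO2; CellTiter-Glo, 10 min RT; luminescence read-out.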

[3] = qHTS for ATAD5 Agonist screened against the NCATS CANVASS Library (AID 1347367)
Procedure, shortened: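 Luminescence read-out: ATAD5-driven luciferase in stably transfected HEK 293T cells, which rises post-transcriptionally with DNA damage. Cells were exposed 16hr at 37C to test compound; a CellTiter-Fluor fluorescence read (1hr) measured viability first.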

[4] = MCF7 Cancer Cell Toxicity qHTS against the NCATS CANVASS Library (AID 1347369)
Procedure, shortened: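 Luminescent ATP signal (CellTiterGlo) served as the cytotoxicity read-out after MCF7 breast cancer cells had been incubated 72 hr at 37C with natural products in an 11-point titration.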

[5] = qHTS for ATAD5 Antagonist screened against the NCATS CANVASS Library (AID 1347370);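 also: HEK293T cells carrying an ATAD5 luciferase reporter co-treated with 10 µM 5-fluorouridine; nearly all actives have a fitted effect of over 65% in size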
Procedure, shortened: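 HEK293T cells with a stably integrated ATAD5-controlled luciferase reporter were exposed to compounds (11-pt) alongside 10 uM 5-fluorouridine as ATAD5 stabilizer for 16hr at 37C. Viability was read by CellTiter-Fluor fluorescence, then ATAD5 by luminescence.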

[6] = J3T Cancer Cell Toxicity qHTS against the NCATS CANVASS Library (AID 1347371);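 also: J3T is a canine glioma cancer cell line seeded at 500 cells per well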
Procedure, shortened: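 Viability of the J3T glioma line from dog is scored by ATP luminescence after a 72 hr incubation with natural products.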

[7] = target: Nuclear receptor subfamily 1 group I member 3 (Homo sapiens) (UniProt Q14994); test: qHTS for Constitutive Androstane Receptor (CAR) Antagonist screened against the NCATS CANVASS Library (AID 1347372);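 also: cells stimulated with 50 nM CITCO agonist so inhibition reflects antagonism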
Nuclear receptor subfamily 1 group I member 3 (Homo sapiens), sequence (Q14994 whole entry, looked up): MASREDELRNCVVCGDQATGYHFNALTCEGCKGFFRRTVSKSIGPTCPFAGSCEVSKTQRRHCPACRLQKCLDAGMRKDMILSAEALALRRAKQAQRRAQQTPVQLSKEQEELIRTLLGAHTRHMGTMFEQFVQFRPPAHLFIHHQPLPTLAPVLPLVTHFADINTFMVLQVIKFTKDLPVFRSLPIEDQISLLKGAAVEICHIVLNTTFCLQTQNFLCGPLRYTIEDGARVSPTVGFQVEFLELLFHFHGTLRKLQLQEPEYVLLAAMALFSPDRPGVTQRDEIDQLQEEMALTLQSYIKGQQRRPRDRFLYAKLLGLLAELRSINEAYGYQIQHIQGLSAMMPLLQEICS
Procedure, shortened: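 HepG2 cells stably carrying hCAR and a CYP2B6-2.2kb luciferase reporter were exposed to compounds plus 50 nM CITCO for 24hr at 37C. CAR activity was read by ONE-Glo luminescence, with viability measured first by CellTiter-Fluor.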

[8] = target: Nuclear receptor subfamily 1 group I member 3 (Homo sapiens) (UniProt Q14994); test: qHTS for Constitutive Androstane Receptor (CAR) Agonist screened against the NCATS CANVASS Library (AID 1347373);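 also: every well also contained 1.5 µM PK11195 alongside the test compound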
Procedure, shortened: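 CAR agonism is scored as CYP2B6-promoter luciferase induction in a double-stable transfected HepG2 line, where 1.5uM PK11195 is included in each well. Compounds were tested over a 24hr exposure.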

[9] = qHTS for Hypoxia signaling pathway (HIF-1) antagonists against the NCATS CANVASS Library (AID 1347374);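 also: HRE-bla ME-180 cells stimulated with cobalt chloride to stabilize HIF-1alpha; nearly all actives have a fitted effect of over 60% in size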
Procedure, shortened: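 HRE-bla ME-180 cells (2,000/well, 0.5% dialyzed FBS) were pre-incubated 5 h, then given an 11-point compound series plus CoCl2 (60 uM solution as added) for 17 h at 37C. CCF4 β-lactamase read (ex 405, em 460/530 nm) after 2 h at RT.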

[10] = qHTS for Hypoxia signaling pathway (HIF-1) agonists against the NCATS CANVASS Library (AID 1347375)
Procedure, shortened: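 Inducers of HIF-1 signaling were detected in ME-180 cells bearing an HRE-driven beta-lactamase reporter after 17 h compound exposure. Activity came from CCF4-AM FRET emission ratio (460/530 nm) in qHTS format.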

[11] = qHTS for H2AX Agonists against the NCATS CANVASS Library (AID 1347378)
Procedure, shortened: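 TR-FRET readout (ex 320 nm, em 665/620 nm ratio) of phospho-H2AX (S139) in CHO-K1 lysates. Cells treated 3 hr at 37C with compound titration, 0.76% DMSO; lysis 30 min, antibody detection 24 hr at RT.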

[12] = qHTS for Inflammasome Signaling Inhibitors: IL-1-beta AlphaLISA screen against the NCATS CANVASS Library (AID 1347379);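 also: human THP-1 cells primed with LPS then triggered with ATP; secreted IL-1B measured as AlphaLISA emission at 615 nm; lower signal means less IL-1B release which is the wanted effect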
Procedure, shortened: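 Human THP-1 cells were pretreated 1 hr at 37 °C with compounds (up to 57.5 uM final), then stimulated with LPS (250 ng/mL final) and ATP (1.25 mM final). Secreted IL-1B was read by AlphaLISA after 16 hr.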

[13] = qHTS for Antimalaria activity screened against the NCATS CANVASS Library (AID 1347380);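 also: Plasmodium falciparum strain Dd2 asexual parasites grown in red blood cells; nearly all actives have a fitted effect of over 40% in size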
Procedure, shortened: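 Growth inhibition of asexual erythrocytic P. falciparum Dd2 was quantified by SYBR Green DNA staining. Cultures grew 72 h with compound (11-point series) in hypoxic gas at 37C; lysis and staining lasted 18 h.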

[14] = Inflammasome Signaling qHTS Counterscreen: IL-1-beta AlphaLISA counterscreen against the NCATS CANVASS Library (AID 1347381);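 also: cell-free check with purified IL-1β in medium and no THP-1 cells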
Procedure, shortened: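 To flag interference with the AlphaLISA read-out, a known amount of purified IL-1-beta (4 pg) replaced cell supernatant. Detection used anti-IL-1-beta acceptor beads, biotinylated antibody and streptavidin donor beads at room temperature.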

[15] = Cytotoxicity qHTS for assessment of Hepg2 cells membrane integrity screened against the NCATS CANVASS Library (AID 1347387)
Procedure, shortened: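 Fluorescence proportional to lysed-cell number, from LDH leaking out of HepG2 cells exposed 5 hr at 37C to 0.59 nM - 46 uM compound (11-point qHTS), is measured after 10 min with CytoTox-ONE.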

[16] = SDT Cancer Cell Toxicity qHTS against the NCATS CANVASS Library (AID 1347365);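 also: SDT canine glioma cells 500 per well in 1536 well plates; nearly all actives have a fitted effect of over 60% in size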
Procedure, shortened: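 Dispense 500 SDT cells per well; pin-transfer compounds; incubate 72 hr at 37C, 5% CO2, 95% RH; add CellTiterGlo and read luminescence.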

[17] = G06 Cancer Cell Toxicity qHTS against the NCATS CANVASS Library (AID 1347368); also: nearly all actives have a fitted effect of over 60% in size
Procedure, shortened: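 Cytotoxicity toward canine glioma G06 cells is scored from cellular ATP via luminescence after 72 hr compound exposure at 500 cells/well.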

[18] = 10-beta competent E. coli microbial cell viability qHTS against the NCATS CANVASS Library (AID 1347376)
Procedure, shortened: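 Cytotoxicity toward competent E. coli is scored from cellular ATP content via BacTiter-Glo luminescence following overnight compound exposure at 37C, 5% CO2.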

[19] = DH5-alpha competent E. coli microbial cell viability qHTS against the NCATS CANVASS Library (AID 1347377)
Procedure, shortened: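 Cell viability of competent DH5-alpha E. coli is scored from ATP content by luminescence. Cells sit overnight at 37C with compound across an 11-point concentration series.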

[20] = qHTS for Activators of p53 Stress Response Pathway screened against the NCATS CANVASS Library (AID 1347388)
Procedure, shortened: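 p53RE-bla HCT-116 cells (4000/well) were plated 5 h at 37C, exposed to compounds for 16 h at 37C over an 11-point concentration series, then loaded with CCF4 for 2 h at room temperature; 460/530 nm emission ratio read.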

Measured: outcome

O=c1c(O)c(-c2ccc(O)c(O)c2)oc2cc(O)ccc12
not listed: [16] | [17] | [18] | [19] | [20]
inactive: all other assays above

C=C(C)[C@@H]1CC[C@]2(C(=O)O)CC[C@]3(C)[C@H](CC[C@@H]4[C@@]5(C)CC[C@H](O)C(C)(C)[C@@H]5CC[C@]43C)[C@@H]12
not listed: [2] | [9] | [13]
inactive: all other assays above
